According to the supplement of paper PMC10849652:
About 7,900 targets were measured; listed, in parts, are those with a hit and a random draw of the rest. About 0.6% of all pairs of compound and target were hits.

Tests used:
Experiment in all cases: log2 fold change, soluble protein after heating vs DMSO (PISA); higher = thermal stabilisation; K562 cells, 10 uM, 30 min; active = over 0.2 and 3.5 SD of the protein, either way, in both replicates (recomputed)
erlotinib = compound: C#Cc1cccc(Nc2ncnc3cc(OCCOC)c(OCCOC)cc23)c1 [erlotinib]
Method in brief: (§1)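 Soluble protein was defined as the supernatant after 21,000xg for 90 min. It came from K562 cells at 2×10^6 cells/mL given 10 μM compound for 30 min, heated in aliquots for 3 min across 48°C-58°C, pooled, and extracted in PBS with 0.5% NP-40 at 4°C, and was quantified by TMTpro 16plex LC-MS/MS with equalised channel sums. Thermal stability against control samples, from duplicates, is reported as log2 fold change.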

[1] = compound: C/C(=N\NC(=O)C1=CC(=CC=C1)S(=O)(=O)N2CCOCC2)/C3=C(C=CC(=C3)Cl)O
Method in brief: as §1

[2] = compound: C1=CC(=C(C=C1Cl)C2=NC3=NC=CN=C3C(=N2)NC4=CC=NC=C4)F
Method in brief: as §1

[3] = compound: C1=CC(=CC=C1C2=NC3=C(N2)C=C(C=C3)C(=O)N)OC4=CC=C(C=C4)Cl
Method in brief: as §1

[4] = compound: C1=CC2=C(C=CC(=C2)/C=C\3/C(=O)NC(=NCC4=CC=CS4)S3)N=C1
Method in brief: as §1

[5] = compound: C1=CC2=NC=CN=C2C=C1/C=C/3\C(=O)NC(=O)S3
Method in brief: as §1

[6] = compound: C1=CC=C(C=C1)C2=NC(=C(N2)C3=CC=NC=C3)C4=CC(=C(C=C4)Cl)O
Method in brief: as §1

[7] = compound: C1CCN(C1)C(=O)NC2=CC=CC(=C2)NC3=NC=C(C(=N3)NCCC4=CN=CN4)Br
Method in brief: as §1

[8] = compound: C1CN(CCC1(CC2=CC=C(C=C2)Cl)N)C3=NC=NC4=C3C=CN4
Method in brief: as §1

[9] = compound: C1=CC=C2C(=C1)C3=NNC4=CC=CC(=C43)C2=O
Method in brief: as §1

Measured: log2 fold change

MAP4K5 (UniProt Q9Y4K4)
inactive: erlotinib -0.001 | [1] 0.057 | [2] 0.05 | [3] 0.051 | [4] 0.143 | [5] -0.025 | [6] -0.039 | [7] -0.083 | [8] 0.152

KPNB1 (UniProt Q14974)
UniProt Q14974, sequence (Q14974 whole entry, looked up): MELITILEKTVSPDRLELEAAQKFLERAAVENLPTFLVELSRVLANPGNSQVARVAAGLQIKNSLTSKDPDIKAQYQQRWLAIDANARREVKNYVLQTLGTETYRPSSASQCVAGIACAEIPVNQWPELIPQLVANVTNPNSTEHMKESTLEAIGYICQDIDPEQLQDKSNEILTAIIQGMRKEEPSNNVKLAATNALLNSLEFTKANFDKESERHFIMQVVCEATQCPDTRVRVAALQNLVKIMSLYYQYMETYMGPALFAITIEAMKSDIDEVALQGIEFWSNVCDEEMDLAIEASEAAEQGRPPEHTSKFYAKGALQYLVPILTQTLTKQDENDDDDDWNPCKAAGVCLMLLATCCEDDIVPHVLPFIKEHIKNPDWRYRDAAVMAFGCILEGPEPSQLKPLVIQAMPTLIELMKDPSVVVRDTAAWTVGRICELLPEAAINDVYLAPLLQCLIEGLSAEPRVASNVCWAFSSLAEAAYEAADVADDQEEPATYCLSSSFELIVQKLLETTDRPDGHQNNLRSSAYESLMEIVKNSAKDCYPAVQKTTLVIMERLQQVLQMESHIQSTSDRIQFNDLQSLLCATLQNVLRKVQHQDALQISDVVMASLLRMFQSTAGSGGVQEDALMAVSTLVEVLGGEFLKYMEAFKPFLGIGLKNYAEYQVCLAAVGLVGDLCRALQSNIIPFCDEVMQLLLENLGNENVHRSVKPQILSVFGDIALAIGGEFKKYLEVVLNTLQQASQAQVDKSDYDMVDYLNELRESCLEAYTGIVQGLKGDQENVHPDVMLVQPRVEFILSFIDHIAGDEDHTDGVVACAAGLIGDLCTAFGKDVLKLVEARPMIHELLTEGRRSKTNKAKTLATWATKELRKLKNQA
inactive: erlotinib -0.001 | [1] 0.075 | [2] -0.03 | [3] -0.036 | [4] -0.028 | [5] 0.029 | [6] -0.049 | [9] -0.016 | [7] -0.034 | [8] -0.136

MAP3K20 isoform 2 (UniProt Q9NYL2)
inactive: erlotinib -0.002 | [1] -0.128 | [2] 0.051 | [3] 0.052 | [4] -0.091 | [9] -0.168 | [7] -0.004 | [8] 0.007

METAP1D (UniProt Q6UB28)
UniProt Q6UB28, sequence (Q6UB28 whole entry, looked up): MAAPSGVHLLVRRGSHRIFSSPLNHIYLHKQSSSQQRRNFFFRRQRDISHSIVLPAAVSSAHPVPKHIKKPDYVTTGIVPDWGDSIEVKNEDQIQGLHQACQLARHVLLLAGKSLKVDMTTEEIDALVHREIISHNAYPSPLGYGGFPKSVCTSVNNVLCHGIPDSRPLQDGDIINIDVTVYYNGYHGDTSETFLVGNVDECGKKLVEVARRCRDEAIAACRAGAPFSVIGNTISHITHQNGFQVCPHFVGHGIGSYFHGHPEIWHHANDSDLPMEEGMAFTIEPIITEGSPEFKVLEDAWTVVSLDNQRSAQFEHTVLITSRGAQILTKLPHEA
inactive: erlotinib -0.061 | [1] -0.307 | [2] -0.02 | [3] 0.025 | [4] -0.004 | [5] -0.014 | [6] 0.005 | [9] -0.002 | [7] -0.018 | [8] 0.033

MELK (UniProt Q14680)
inactive: erlotinib 0.067 | [1] -0.067 | [2] 0.018 | [3] 0.027 | [4] 0.033 | [5] 0.009 | [9] 0.031 | [7] -0.027 | [8] -0.086

IRF2BPL (UniProt Q9H1B7)
inactive: erlotinib -0.021 | [1] 0.023 | [2] 0.068 | [3] 0.04 | [4] -0.03 | [5] 0.064 | [6] 0.089 | [9] 0.025 | [7] -0.041 | [8] -0.022

LNPK (UniProt Q9C0E8)
UniProt Q9C0E8, sequence (Q9C0E8 whole entry, looked up): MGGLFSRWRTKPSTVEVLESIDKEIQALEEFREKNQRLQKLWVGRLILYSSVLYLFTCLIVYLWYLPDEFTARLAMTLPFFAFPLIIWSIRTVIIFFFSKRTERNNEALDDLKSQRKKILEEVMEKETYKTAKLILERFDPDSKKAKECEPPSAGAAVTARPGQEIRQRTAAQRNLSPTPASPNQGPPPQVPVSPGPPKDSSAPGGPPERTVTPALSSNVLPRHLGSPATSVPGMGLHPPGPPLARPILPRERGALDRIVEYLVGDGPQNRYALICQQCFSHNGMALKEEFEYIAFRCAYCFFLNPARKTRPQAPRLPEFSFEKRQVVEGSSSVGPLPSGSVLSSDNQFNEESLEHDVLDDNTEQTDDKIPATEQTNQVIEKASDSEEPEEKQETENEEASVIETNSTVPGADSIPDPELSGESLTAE
inactive: erlotinib 0.011 | [1] -0.028 | [2] 0.05 | [3] 0 | [4] -0.018 | [5] 0.058 | [6] 0 | [9] -0.02 | [7] 0.007 | [8] 0.089

LDLR (UniProt P01130)
UniProt P01130, sequence (P01130 whole entry, looked up): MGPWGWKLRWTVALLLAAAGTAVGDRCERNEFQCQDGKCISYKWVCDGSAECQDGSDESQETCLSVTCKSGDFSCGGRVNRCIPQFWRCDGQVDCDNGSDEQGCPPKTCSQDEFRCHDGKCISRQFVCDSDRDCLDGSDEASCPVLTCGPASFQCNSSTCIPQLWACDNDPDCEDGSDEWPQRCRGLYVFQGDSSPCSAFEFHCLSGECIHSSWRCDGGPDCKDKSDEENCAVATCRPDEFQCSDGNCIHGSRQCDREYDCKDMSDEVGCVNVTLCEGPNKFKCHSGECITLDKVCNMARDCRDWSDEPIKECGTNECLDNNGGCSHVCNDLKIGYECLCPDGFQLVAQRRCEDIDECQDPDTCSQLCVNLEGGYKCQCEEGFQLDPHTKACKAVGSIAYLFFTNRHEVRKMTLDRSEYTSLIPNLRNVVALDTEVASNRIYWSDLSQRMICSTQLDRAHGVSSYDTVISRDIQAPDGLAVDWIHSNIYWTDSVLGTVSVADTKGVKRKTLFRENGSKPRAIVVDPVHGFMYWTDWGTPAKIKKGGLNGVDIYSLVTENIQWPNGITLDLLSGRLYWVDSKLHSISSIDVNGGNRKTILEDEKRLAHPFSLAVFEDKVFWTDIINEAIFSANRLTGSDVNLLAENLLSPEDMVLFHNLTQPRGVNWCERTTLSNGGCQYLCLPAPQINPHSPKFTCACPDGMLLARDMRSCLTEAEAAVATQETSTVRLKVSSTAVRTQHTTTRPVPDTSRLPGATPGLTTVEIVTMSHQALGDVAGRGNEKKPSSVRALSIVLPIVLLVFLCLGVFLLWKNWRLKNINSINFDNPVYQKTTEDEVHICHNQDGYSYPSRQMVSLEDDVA
inactive: erlotinib -0.035 | [1] 0.003 | [2] -0.04 | [3] 0.03 | [4] -0.018 | [5] 0.025 | [6] 0.011 | [9] -0.113 | [7] 0.025 | [8] 0.051

MDN1 (UniProt Q9NU22)
inactive: erlotinib 0.063 | [1] 0.11 | [2] 0.02 | [3] -0.025 | [4] 0.144 | [5] 0.037 | [6] 0.02 | [9] -0.022 | [7] -0.025 | [8] 0

MARCKSL1 (UniProt P49006)
UniProt P49006, sequence (P49006 whole entry, looked up): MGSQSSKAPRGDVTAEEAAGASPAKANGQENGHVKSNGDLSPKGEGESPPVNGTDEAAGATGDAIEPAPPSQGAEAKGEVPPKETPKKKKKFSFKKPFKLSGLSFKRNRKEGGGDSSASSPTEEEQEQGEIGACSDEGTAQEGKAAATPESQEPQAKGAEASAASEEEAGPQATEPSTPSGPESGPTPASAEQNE
inactive: erlotinib -0.001 | [1] 0.072 | [2] -0.047 | [3] -0.02 | [4] -0.031 | [5] -0.039 | [6] -0.015 | [9] -0.063 | [7] -0.005 | [8] 0.039

MAST4 (UniProt O15021)
inactive: erlotinib -0.016 | [1] 0.101 | [2] 0.082 | [3] 0.054 | [4] 0.032 | [5] 0.048 | [6] -0.086 | [9] -0.02 | [7] -0.007 | [8] -0.094

MCU (UniProt Q8NE86)
UniProt Q8NE86, sequence (Q8NE86 whole entry, looked up): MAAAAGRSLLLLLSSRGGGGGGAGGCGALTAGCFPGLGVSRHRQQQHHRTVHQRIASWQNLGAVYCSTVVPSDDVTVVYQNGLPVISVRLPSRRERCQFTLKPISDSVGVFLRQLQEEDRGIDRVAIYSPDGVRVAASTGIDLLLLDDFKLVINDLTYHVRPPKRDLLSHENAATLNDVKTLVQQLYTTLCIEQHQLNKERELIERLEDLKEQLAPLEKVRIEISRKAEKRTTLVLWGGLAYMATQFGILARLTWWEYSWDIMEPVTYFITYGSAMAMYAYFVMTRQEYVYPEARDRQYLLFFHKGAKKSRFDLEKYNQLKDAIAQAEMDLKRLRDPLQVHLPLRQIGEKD
inactive: erlotinib 0.007 | [1] 0.042 | [2] 0.083 | [3] 0.008 | [4] 0.027 | [5] 0.013 | [6] 0.001 | [9] 0.014 | [7] 0.004 | [8] 0.013

IKZF1 isoform 2 (UniProt Q13422)
inactive: erlotinib 0.017 | [3] -0.006 | [5] 0.046 | [6] 0.047 | [8] -0.016
active: [7] -0.38

KIF13A isoform 4 (UniProt Q9H1H9)
inactive: [1] 0.21 | [4] 0.161 | [9] 0.021

MAP4K2 (UniProt Q12851)
UniProt Q12851, sequence (Q12851 whole entry, looked up): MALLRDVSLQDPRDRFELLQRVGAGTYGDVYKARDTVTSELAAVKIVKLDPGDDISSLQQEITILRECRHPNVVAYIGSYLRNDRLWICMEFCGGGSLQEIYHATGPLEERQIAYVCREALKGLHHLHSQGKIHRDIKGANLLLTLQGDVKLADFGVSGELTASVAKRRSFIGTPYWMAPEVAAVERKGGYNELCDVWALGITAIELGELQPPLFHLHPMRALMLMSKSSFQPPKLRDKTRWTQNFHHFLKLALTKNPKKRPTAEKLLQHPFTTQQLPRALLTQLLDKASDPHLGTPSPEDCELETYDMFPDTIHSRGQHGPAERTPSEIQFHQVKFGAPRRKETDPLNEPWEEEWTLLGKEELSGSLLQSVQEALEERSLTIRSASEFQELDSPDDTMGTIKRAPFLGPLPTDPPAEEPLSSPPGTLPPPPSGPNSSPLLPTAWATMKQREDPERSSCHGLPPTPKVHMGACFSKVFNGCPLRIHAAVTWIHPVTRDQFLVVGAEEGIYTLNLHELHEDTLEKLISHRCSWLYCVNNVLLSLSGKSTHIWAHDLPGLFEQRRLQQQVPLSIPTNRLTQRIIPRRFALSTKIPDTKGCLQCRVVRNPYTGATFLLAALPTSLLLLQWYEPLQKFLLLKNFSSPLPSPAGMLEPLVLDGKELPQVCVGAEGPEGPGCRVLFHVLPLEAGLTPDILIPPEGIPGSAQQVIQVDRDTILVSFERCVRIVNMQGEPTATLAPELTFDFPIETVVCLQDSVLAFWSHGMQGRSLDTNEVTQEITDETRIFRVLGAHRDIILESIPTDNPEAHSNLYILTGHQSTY
inactive: [5] -0.122 | [7] -0.413 | [8] -0.172

KIF21A (UniProt H0YI78)
inactive: erlotinib 0.077 | [3] -0.137 | [6] 0.1

MFSD11 (UniProt O43934)
UniProt O43934, sequence (O43934 whole entry, looked up): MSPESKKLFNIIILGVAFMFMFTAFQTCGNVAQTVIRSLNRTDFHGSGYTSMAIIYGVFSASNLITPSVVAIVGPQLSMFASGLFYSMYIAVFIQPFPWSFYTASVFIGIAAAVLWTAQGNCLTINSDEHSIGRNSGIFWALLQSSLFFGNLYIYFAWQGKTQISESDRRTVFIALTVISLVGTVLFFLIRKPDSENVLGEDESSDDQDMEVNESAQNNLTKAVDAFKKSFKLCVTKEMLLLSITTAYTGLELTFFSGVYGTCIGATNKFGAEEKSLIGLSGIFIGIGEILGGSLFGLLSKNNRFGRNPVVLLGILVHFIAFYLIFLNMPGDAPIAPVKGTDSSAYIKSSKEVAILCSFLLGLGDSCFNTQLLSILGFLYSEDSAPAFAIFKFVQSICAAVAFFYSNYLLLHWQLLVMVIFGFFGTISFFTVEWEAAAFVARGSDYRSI
inactive: [1] 0.001 | [2] 0.007 | [4] 0.047 | [5] 0.043 | [9] -0.067 | [7] 0.06 | [8] 0.219

MAP4K4 isoform 6 (UniProt O95819)
inactive: [7] -0.168 | [8] -0.025

LAPTM4B (UniProt Q86VI4)
UniProt Q86VI4, sequence (Q86VI4 whole entry, looked up): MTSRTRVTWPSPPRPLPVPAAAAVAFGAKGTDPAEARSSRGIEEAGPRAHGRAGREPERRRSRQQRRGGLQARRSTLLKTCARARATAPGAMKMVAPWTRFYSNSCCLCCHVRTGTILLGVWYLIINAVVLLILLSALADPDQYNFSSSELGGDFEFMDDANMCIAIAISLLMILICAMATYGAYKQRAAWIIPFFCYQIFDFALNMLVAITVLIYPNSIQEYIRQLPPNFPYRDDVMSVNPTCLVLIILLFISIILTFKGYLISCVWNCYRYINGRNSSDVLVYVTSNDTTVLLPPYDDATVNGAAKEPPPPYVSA
inactive: erlotinib -0.074 | [3] -0.054 | [5] 0.093

LSR isoform 3 (UniProt Q86X29)
inactive: [7] -0.169 | [8] 0.25

MGRN1 isoform 2 (UniProt O60291)
active: [4] -0.544
inactive: erlotinib 0.016 | [1] 0.079 | [3] 0 | [5] 0.004 | [6] -0.095 | [9] 0.073 | [7] 0.008 | [8] 0.227
